According to PubChem BioAssay AID1578 (Sanford-Burnham Center for Chemical Genomics, 2009):
About 3,000 (1%) of roughly 290,000 compounds were called active. The sample holds actives, similar compounds and a random draw of the others, so the mix is not that of the screen. No stated cut-off is given here; in the data, active means inhibition mostly above about 36% (no sharp cut-off); inactive means mostly below about 34%.

Assay: NOD1 signaling inhibitors, primary screen, cell-based, luminescence, uHTS (AID 1578);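 further: HEK-293T reporter cells stimulated with the NOD1 agonist gamma-tri-DAP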
Conditions: NOD1-driven NF-kB luciferase reporter cells, at 4 µM, active compounds read high

Structure (SMILES)	inhibition
CCc1cc2c(=O)[nH]c(-c3ccccn3)nc2s1	112% (active)
CC1CSc2ccccc2NC1=S (stereo not given)	-19.1% (inactive)
CCC(C(=O)NC(C)c1ccccc1)C(=O)NC(C)c1ccccc1 (stereo not given)	-9.8% (inactive)
Cc1ccccc1NC(=O)c1ccc(NS(=O)(=O)c2cc(C(C)(C)C)cc(C)c2C)cc1	-29.6% (inactive)
O=S(=O)(CC(CN1CCCCC1)N1CCCCC1)c1ccccc1 (stereo not given)	9.2% (inactive)
CC(C)Cc1nc(N2CCN(C(=O)c3ccco3)CC2)c(C#N)c2c1CCCC2	2.6% (inactive)
Cc1ccc(Nc2nc(CSc3nnc(-c4cccnc4)n3-c3ccccc3F)cs2)cc1	18.9% (inactive)
CC(NC(=O)c1cnc2ccccc2n1)c1ccccc1 (stereo not given)	78.3% (active)
CCC(C(=O)NC1CCCC1)N(C(=O)Cn1nnc(-c2ccc(OC)c(OC)c2)n1)c1cccc(O)c1 (stereo not given)	-30.7% (inactive)
Cc1ccc(C)c(SCC(=O)NNC(=O)c2ccccc2)c1	-14.3% (inactive)
CS(=O)(=O)N(Cc1ccc(Cl)cc1)c1ccc(C(=O)NCCC2=CCCCC2)cc1	9.1% (inactive)
CC(C)C[C@H](N)c1nnc(SCc2ccc(Cl)cc2)o1	20.5% (active)
Cc1cc2oc(=O)cc(Cn3ccnc3)c2cc1Cl	0.9% (inactive)
CC1Sc2ccc(Cl)cc2-c2nc(N)ncc21 (stereo not given)	50.5% (active)
O=C(CS(=O)c1ccc(C(F)(F)F)cc1[N+](=O)[O-])Oc1ccc(Cl)cc1 (stereo not given)	15.4% (inactive)
COC(=O)N/N=C/c1cc(Cl)cc(Cl)c1OCc1ccccc1F	-1.4% (inactive)
Cc1nn(-c2ccccc2)c(=S)n1-c1ccccc1	-7% (inactive)
COc1ccc(OCCC(=O)OCC(=O)NC(=O)NC(C)(C)C)cc1	7% (inactive)
Cc1ccc(NC(=O)CCC(=O)OCC(=O)c2ccc(Oc3ccc([N+](=O)[O-])cc3)cc2)cc1C	-7% (inactive)
Brc1ccc(N=Nc2ccc3ccccc3n2)cc1	43.4% (active)
COc1ccc(-c2nc3ccccc3c(=O)n2NC(=O)Cc2ccccc2)cc1	-18.8% (inactive)
COc1ccnc(Oc2ccc(F)cc2)c1C(=O)N/C=N/OCc1ccc(F)cc1	-24% (inactive)
CCN1C(=O)S/C(=C/c2ccc(Sc3nc4ccccc4[nH]3)o2)C1=O	38.6% (inactive)
CC(NC(=O)c1ccccc1Cl)C1CC2CCC1C2 (stereo not given)	-16.6% (inactive)
CCN(CC)Cc1c(O)ccc2c([N+](=O)[O-])c(C)n(-c3ccc(OC)cc3)c12	-5.7% (inactive)

Structure (SMILES)	inhibition
CCSc1nsc(NC(=O)Nc2ccccc2F)n1	-1.8% (inactive)
COc1c(C)cc(C(=O)C2CCCN(S(=O)(=O)c3c(C)noc3C)C2)cc1C (stereo not given)	48.6% (active)
COc1ccc(-n2c(SCC(=O)Nc3ncc(Cl)cc3Cl)nc3ccccc32)cc1	58.9% (active)
CCOC(=O)C(=Cc1cn(C)c2ccc(S(=O)(=O)N(C)C)cc12)C(=O)OCC	29.1% (inactive)
Cn1nc([N+](=O)[O-])c(C(C#N)c2ccccn2)c(Cl)c1=O (stereo not given)	-21.4% (inactive)
COc1ccccc1NC(=O)c1sc2ncn(Cc3ccc(C)cc3)c(=O)c2c1C	-43.8% (inactive)
CC(=O)Nc1ccc(C2=NNC(=Nc3cccc(S(=O)(=O)N(C)C)c3)SC2)cc1	-32.6% (inactive)
COc1ccc(N(C(=O)CCl)C(C(=O)NCCc2ccccc2)c2cccs2)cc1Cl (stereo not given)	63.5% (inactive)
Cc1cc(NC(=O)CC(F)(F)F)n(-c2ccccc2)n1	-13.5% (inactive)
COc1ccc(NC(=O)CCn2cc(C)c3ccccc32)cc1	-5.7% (inactive)
Cc1ccc(CN2C(=O)CSC2c2ccc(F)cc2)cc1 (stereo not given)	-22.3% (inactive)
O=C(c1cnn(C(=O)c2cccc(S(=O)(=O)N3CCOCC3)c2)c1)c1ccccc1O	9.5% (inactive)
CCOC(=O)/C(=C\c1ccc(Cl)cc1)c1nc2sc(C)c(C)c2c(=O)[nH]1	58.5% (inactive)
O=C(CSc1nnc(Cn2nnc3ccccc32)o1)N(Cc1ccc(F)cc1)c1ccccc1	37.1% (inactive)
O=C(/C=C/c1ccc([N+](=O)[O-])cc1)Nc1cccnc1	-4.6% (inactive)
O=C(NC1CCCc2c1cnn2-c1ccccc1F)c1ccccn1 (stereo not given)	20.6% (inactive)
CCOc1ccc(C(=O)/C=C/c2ccc(OC)c(OC)c2)cc1	51.4% (inactive)
CC(C)CC(=O)NC(NC(=S)Nc1sc2c(c1C#N)CCCC2)C(Cl)(Cl)Cl (stereo not given)	64.5% (active)
O=C(c1cccs1)c1no[n+]([O-])c1C(=O)c1cccs1	98.1% (active)
CC1CC(C)(C)Nc2ccc(OC(=O)c3ccco3)cc21 (stereo not given)	44.8% (inactive)
CC(=O)Oc1c(I)cc(I)cc1C(=O)Nc1ccc(Cl)cc1	85.8% (active)
O=C(NCC1CCCO1)c1cc2c([nH]c3ccccc32)c(-c2cccc(Br)c2)n1 (stereo not given)	33.6% (inactive)
O=C(O)c1cccc(NC(=S)NCc2ccccc2)c1	-23.1% (inactive)
CCc1ccc(CN2CCC(C(=O)Nc3ccc(Oc4ccccc4)nc3)CC2)o1	32.5% (inactive)
Cc1ccsc1C(=O)OCc1csc(-c2ccccc2)n1	-65.5% (inactive)

Structure (SMILES)	inhibition
N#Cc1c(Nc2ccccc2)sc(C(=O)c2ccc(F)cc2)c1N	5.2% (inactive)
Cc1ccc2nsnc2c1S(=O)(=O)Nc1ccccc1C(=O)O	-10.2% (inactive)
O=C(c1ccccn1)c1conc1C(=O)c1ccc(Br)cc1	0.5% (inactive)
C=CCOc1ccccc1CNCc1ccc(F)cc1	-24% (inactive)
CCn1ncc(NC(=O)Nc2cccc(C(F)(F)F)c2)c1C(N)=O	-12.4% (inactive)
N=C1C(c2nc3ccccc3s2)=C(O)CN1NC(=O)c1ccccc1[N+](=O)[O-]	-23% (inactive)
O=C(Cc1ccc(Br)cc1)OCC(=O)N1CCc2ccccc2C1	-12.8% (inactive)
COc1ccc(-n2c(Cn3nnc4ccccc43)n[nH]c2=S)cc1	12% (inactive)
CCOC(=O)C1=C(CSc2nc3ccccc3s2)NC(=O)NC1c1cccc([N+](=O)[O-])c1 (stereo not given)	32.6% (inactive)
O=C(NNS(=O)(=O)c1ccc(F)cc1)C1CC(c2cccnc2)=NO1 (stereo not given)	51% (active)
Cc1ccc2c(c1)N(CC(=O)NC1CCCC1)C(=O)CO2	-27.1% (inactive)
CCCCN1C(C)=CC(=C2C(=O)c3ccccc3C2=O)C=C1C	-16.5% (inactive)
CCC(C)(C(=O)NC1CCCCC1)N(C(=O)CNC(C)=O)c1c(C)n(C)n(-c2ccccc2)c1=O (stereo not given)	-13.9% (inactive)
CCOC(=O)Cn1cc(/C=N/NC(=O)c2cc3ccccc3o2)c2ccccc21	35.8% (active)
CN(NS(=O)(=O)c1ccc(Br)cc1)c1nc(C(F)(F)F)nc2ccccc12	31.4% (active)
O=C(C1COc2ccccc2O1)N1CCc2ccccc2C1 (stereo not given)	45.7% (active)
CCOc1ccc(C(Nc2cccnc2)c2cc(Cl)c3cccnc3c2O)cc1 (stereo not given)	67.5% (active)
Cc1ccc(CNC(=O)C2CCCN(c3cnccn3)C2)cc1 (stereo not given)	-5.5% (inactive)
CCCN1C(=O)/C(=C/c2ccc3c(c2)OCO3)NC1=S	-29.7% (inactive)
Cc1ccc(C(=O)NCC(=O)N2CCN(S(=O)(=O)c3cccs3)CC2)s1	-28.4% (inactive)
Fc1ccccc1/C=C1\CCCC2=C1Nc1ncnn1C2c1ccccc1F (stereo not given)	91% (active)
O=S(=O)(NCC1CCCO1)c1ccc(-c2ccc(Cl)cc2)cc1 (stereo not given)	9.5% (inactive)
COc1ccc(NC(=O)CCC(=O)N/N=C/c2cn(C)nc2C)cc1	10.7% (inactive)
CCOC(=O)CSc1nc(N)c(C#N)cc1C#N	-40.2% (inactive)
CCN(CC)c1ccc(C(=O)NC(=S)N2CCN(Cc3ccc4c(c3)OCO4)CC2)cc1	-0.4% (inactive)

Structure (SMILES)	inhibition
Cc1ccc(C(=O)N2CCCC(C(=O)c3ccc(Oc4ccccc4)cc3)C2)cn1 (stereo not given)	61% (active)
CCOc1ccc(C(=O)O/N=C(\N)c2ccccn2)cc1	20.4% (inactive)
CCOc1ccc(/C=C2\SC(=S)NC2=O)cc1OC	-40.1% (inactive)
CCCc1nc(NCCO)c(C#N)c2c1CCCC2	17.9% (inactive)
Cc1ccc2c(Cl)cc(Cl)c(OCC(=O)NC(C)(C)C)c2n1	-11.5% (inactive)
CCCCNc1nc2ccccc2n1CC(=O)Nc1ccc2c(c1)OCCO2	-11.5% (inactive)
COC(=O)C1C2C=CC3(CN(CCc4ccccc4)C(=O)C13)O2 (stereo not given)	-14.5% (inactive)
Fc1ccc(NC(=S)Nc2cccnc2)cc1Cl	-27% (inactive)
COc1ccc(CN(C)C(=O)CCl)cc1	10% (inactive)
COc1ccc(-c2onc3ccc(Cl)cc23)cc1	-9.1% (inactive)
Fc1ccc(-c2nnc(NC3=NCCCCC3)o2)cc1	46.2% (inactive)
Cc1c(C(=O)NCCN(C)C)oc2ccc(S(=O)(=O)N3CCC4(CC3)OCCO4)cc12	-12.2% (inactive)
C/C(=N\Nc1ccc(S(=O)(=O)N2CCOCC2)cc1[N+](=O)[O-])C(C)C	-8.2% (inactive)
CN(CC(=O)Nc1c(Cl)cccc1Cl)C(=O)CCCN1C(=O)c2ccccc2C1=O	15.6% (inactive)
O=c1c2c([nH]c3ccccc13)C(=C1CCCC1)CC2	2.8% (inactive)
COc1ccc(-c2cc(=O)oc3cc(OC(C)C(=O)O)ccc23)cc1 (stereo not given)	29.6% (inactive)
Cc1c(C)c2c(OCC(=O)N3CCC(C(=O)NCC(C)C)CC3)cc3c(c2oc1=O)CCC(C)(C)O3	-19.1% (inactive)
Fc1ccccc1/C=C1\CCCC2=C1Nc1nnnn1C2c1ccccc1F (stereo not given)	11.4% (inactive)
CNS(=O)(=O)c1cc(N(C)S(=O)(=O)c2ccc(C)cc2)c(C)cc1C	-1.6% (inactive)
COc1cc2c(cc1OC)C(C1C(=O)CCCC1=O)N(C(=O)CCl)CC2 (stereo not given)	-8% (inactive)
CC(=O)c1ccc(NCC2COc3ccccc3O2)c([N+](=O)[O-])c1 (stereo not given)	-11.7% (inactive)
Cc1c(C(=O)O)oc2ccc(S(=O)(=O)N3CC(C)CC(C)C3)cc12 (stereo not given)	-13% (inactive)
COCCn1c(=NC(=O)/C=C/c2ccccc2Cl)sc2cc(NC(C)=O)ccc21	85% (active)
NC(CCC(=O)O)C12CC3CC(CC(C3)C1)C2 (stereo not given)	-26.1% (inactive)
CCN(CC1CCCN(CCc2cccc(F)c2)C1)C(=O)c1ccc(CSC)o1 (stereo not given)	-11% (inactive)
